Screens as filed in PubChem BioAssay.
PLC-beta3 inh – human PLC-beta3 inhibitors, primary screen, biochemical, fluorescence; Purified PLC-beta3, fluorogenic substrate; actives 0.18% (n = 370,000); inhibition, % at 12.2 µM; 1-phosphatidylinositol 4,5-bisphosphate phosphodiesterase beta-3 (Homo sapiens), Q01970
MsrA inh – bovine MsrA enzyme inhibitors, primary screen, biochemical, absorbance, HTS; Methionine sulfoxide reductase A (Bos taurus); inhibition, % at 15.5 µM; AID 651718, 2012; actives 0.75% (n = 360,000); purified bovine MsrA, absorbance read-out; in the data active means inhibition above about 4.5%
bovine MsrA act – bovine MsrA enzyme activators, primary screen, biochemical, absorbance, HTS | Methionine sulfoxide reductase A (Bos taurus) | purified bovine MsrA, absorbance read-out | activation, % at 10.6 µM | actives 0.3% (n = 360,000) | AID 602163, 2012; in the data active means activation above about 7.5%
PLCg1 inh – PLC-gamma1 enzyme inhibitors, primary screen, biochemical, fluorescence, purified enzyme. 1-phosphatidylinositol 4,5-bisphosphate phosphodiesterase gamma-1 (Homo sapiens), P19174. fluorogenic substrate. inhibition, % at 12.2 µM. actives 0.84% (n = 370,000). AID 720700, 2013; in the data active means inhibition above about 9.5%
PLCgamma1 ctr – PLC-gamma1 enzyme inhibitors, counter-screen for PLC-beta3 inhibitor project, biochemical, fluorescence; actives 3.1% (n = 3,300); shares compounds with PLCg1 inh; inhibition, % at 12.3 µM; purified PLC-gamma1, fluorogenic substrate; in the data active means inhibition above about 9.5%
PLCb3 confirm – PLC-beta3 inhibitor confirmation, biochemical, fluorescence, purified enzyme | inhibition, % at 12.3 µM | shares compounds with PLCg1 inh | fluorogenic substrate fluorescence | AID 743261, 2014 | actives 1% (n = 3,300)
Hits are given with their value; - = inactive; . = no result given. Compounds with a hit are over-represented: about 1.9% of the library has one in this group of screens. Unless noted, no stated cut-off is given here; in the data, active means inhibition above about 11%; inactive means the rest.

SMILES	PLC-beta3 inh	MsrA inh	bovine MsrA act	PLCg1 inh	PLCgamma1 ctr	PLCb3 confirm
Cn1c(=O)c(=O)n(C)c2cc(S(=O)(=O)N3CCN(c4ccccc4Cl)CC3)ccc21	-	.	.	-	.	.
O=C(c1ccccc1)N1CCN(c2ccc([N+](=O)[O-])c(NCc3cccnc3)c2)CC1	-	-	-	9.7	-	-
O=C(NC(=S)Nc1c(F)cc(F)cc1Br)c1ccc2c(c1)OCCO2	-	-	-	13	-	-
C=CCn1c(SCC(=O)c2[nH]c(C)c(C(=O)OCC)c2C)nc2scc(-c3ccc(OC)c(OC)c3)c2c1=O	11	-	-	-	-	-
COC(=O)[C@]12C[C@H](CC(=O)N3CCOCC3)C(=O)N(CCc3ccc(OC)c(OC)c3)C1=C[C@H](C(C)(C)C)O[C@@H]2C	-	-	.	-	.	.
COC(=O)C1CCCN(C(=O)C2CCN(S(=O)(=O)c3cccc4cccnc34)CC2)C1 (stereo unspecified)	-	.	.	-	.	.
COc1ccc(C(=O)N2CC3(C)C4CCC3(C)C2(C#N)C4)cc1OC (stereo unspecified)	-	-	-	-	.	.
O=C(COC(=O)CCc1nc2ccccc2s1)Nc1cccc(S(=O)(=O)N2CCOCC2)c1	-	-	-	11	-	-
O=C1NC(=O)c2cc(Oc3ccc([N+](=O)[O-])cc3)ccc21	10.7	-	-	11.2	-	-
COC(=O)c1ccc(S(=O)(=O)N2CCC(NC(=O)CCC3CCCC3)CC2)cc1	-	.	.	-	.	.
COc1ccc(N2CCN(Cc3cc(=O)oc4cc5c(cc34)CCCC5)CC2)cc1	-	-	-	-	.	.
COc1cccc(C(=O)NNC(=O)CCN2CCN(c3ccccc3)CC2)c1	13	-	-	-	-	-
CCn1c(O)c(N=N)c2ccccc21	-	-	-	-	.	.
Cn1nnnc1SCCNCc1cccc2ccccc12	-	-	-	-	.	.
O=C(NCc1cccnc1)c1cc(C2CCCN(S(=O)(=O)c3ccccc3)C2)on1 (stereo unspecified)	-	-	-	-	.	.
CCC(C)CNC(=O)CSc1nnc(-c2cccnc2)n1C1CCCCC1 (stereo unspecified)	-	.	.	-	.	.
Cc1ccc(-c2nnc(SCC(=O)NC3CC3)n2N)cc1	-	-	-	-	.	.
COc1ccc(CNC(=O)C2CCN(S(=O)(=O)c3cccc4nsnc34)CC2)cc1	-	-	-	11	-	-
C[C@H](CO)N1C[C@H](C)[C@@H](CN(C)C(=O)CCC(F)(F)F)OCc2cn(nn2)CCCC1=O	-	-	.	-	.	.
CCN(CC)C(=O)Oc1ccc(Br)cc1C(=O)Nc1ccc(F)cc1F	-	-	-	9.7	-	-
O=C(ONc1ccc(N=NC(=O)c2ccccc2O)cc1)c1ccccc1	-	-	-	-	.	.
CC1(C)CC(=O)C(C2=NC3(CCCCCC3)Cc3ccccc32)=C(O)C1	-	-	-	10	-	-
Cc1nc2c3cc(F)ccc3n(Cc3ccccc3)c2s1	-	-	-	-	.	.
O=C(NCCc1ccccc1F)C1CC(=O)N(c2ccccc2)C1 (stereo unspecified)	-	-	-	-	.	.
COc1cc(Nc2cc(C)n(-c3cc(OC)cc(OC)c3)c(=O)c2)cc(OC)c1	-	-	.	-	.	.
SMILES	PLC-beta3 inh	MsrA inh	bovine MsrA act	PLCg1 inh	PLCgamma1 ctr	PLCb3 confirm
Oc1ccc(C[C@@H]2CNC(=S)N2CCc2cc(C(F)(F)F)cc(C(F)(F)F)c2)cc1	-	-	-	-	.	.
COc1ccccc1C(=O)N1CC(=O)Nc2ccc(F)cc2C1c1ccccc1 (stereo unspecified)	-	-	-	9.6	-	-
CCC(CC)C(=O)N1CC(=O)Nc2ccc(F)cc2C1c1ccccc1 (stereo unspecified)	-	-	-	-	.	.
CCCCNC(=O)C1CC(=O)N(C2CCCC2)C1 (stereo unspecified)	-	-	-	12	-	-
Cc1ccc(C(=O)NC(=S)NNC(=O)CCN2CCOCC2)cc1	-	-	-	9.6	-	-
COc1ccc(-c2noc3c2-c2nc(C(C)C)sc2CC3)cc1	-	-	-	11	-	-
COCc1[nH]nc2c1C(c1cccc(C(F)(F)F)c1)NC2=O (stereo unspecified)	-	-	.	-	.	.
O=C(CN1CCCCCC1)N/N=C/c1cccs1	-	-	-	16	-	-
Cc1ccc(-c2nc(N)n(C(=O)c3cccnc3)n2)cc1	-	-	-	12	-	-
Cc1ccc(OC(=O)C2CCN(C(=O)c3ccccc3C)CC2)c(Br)c1	-	-	-	11	-	-
CCOC(=O)N1CCN(C(=O)/C(=C\c2cccs2)NC(=O)c2cccs2)CC1	-	-	-	10	-	-
O=C(N[C@H](C(=O)N1CCC[C@H]1C(=O)NC1CCCC1)C1CCCCC1)c1ccc(Cl)cc1Cl	-	-	.	-	.	.
CCOC(=O)[C@@]12CCCC3=C1N(CCC3)C(=O)[C@H]2CC(=O)N1CCN(C(=O)c2ccco2)CC1	-	.	.	-	.	.
CCOC(=O)N[C@@H](Cc1cccnc1)C(=O)N1CCC[C@H]1C(=O)NC1CCCC1	-	-	.	-	.	.
C[C@]12CCC(O)CC1=CCC1C2CC[C@]2(C)/C(=N\NC(N)=S)CCC12 (stereo partly specified)	-	-	-	11.6	-	-
CC1=CC(=O)[C@@H](OC(=O)Nc2ccc(C)cc2)[C@@H](c2ccccc2Br)N1C	-	-	-	-	.	.
COC(=O)[C@]12C[C@H](CC(=O)N3CCCCC3)C(=O)N(Cc3ccccc3)C1=C[C@H](C(C)C)O[C@@H]2C1CC1	13	-	.	-	-	-
COc1ccccc1NC(=O)COc1ccc(C(=O)OCC(=O)NC(C)(C)C)cc1OC	-	-	-	13	-	-
COc1ccc(-c2csc(=Nc3ccccc3)n2CCO)cc1	-	-	-	-	.	.
S=C(Nc1ccccc1Cl)N1CCN(c2ccccn2)CC1	-	-	-	-	.	.
COCCn1c(-c2ccc(OC)cc2)nc2ccccc21	-	-	-	-	.	.
Cc1ccc(NS(=O)(=O)c2ccc(OCC(=O)NCc3ccncc3)cc2)cc1	11	-	-	-	-	-
Cc1ccc(C)c(Cn2c(C(C)O)nc3ccccc32)c1 (stereo unspecified)	-	-	-	10.5	-	-
O=C(Nc1cccc([N+](=O)[O-])c1)NC1CCCCN(Cc2ccc(Cl)cc2)C1=O (stereo unspecified)	-	.	.	-	.	.
